# Laboratory results published in paper PMC7862700, “An all-to-all approach to the identification of sequence-specific readers for epigenetic DNA modifications on cytosine”.
# What was measured:
# Assay in all cases: DAPPL (digital affinity profiling via proximity ligation, sequencing); 10 mM Tris-HCl pH 7.5, 50 mM NaCl, 1 mM DTT, 4% glycerol, room temperature, 30 min; GST-TFs on glutathione beads, 16-mer random dsDNA library, 0.1% formaldehyde crosslink after washing; high values mean tight binding
# Conditions in all cases: protein: recombinant; tags: N-terminal GST; dsDNA, one strand shown
# [1] = target: T1, ERF (Homo sapiens, UniProt P50548 1-548)
# T1 sequence: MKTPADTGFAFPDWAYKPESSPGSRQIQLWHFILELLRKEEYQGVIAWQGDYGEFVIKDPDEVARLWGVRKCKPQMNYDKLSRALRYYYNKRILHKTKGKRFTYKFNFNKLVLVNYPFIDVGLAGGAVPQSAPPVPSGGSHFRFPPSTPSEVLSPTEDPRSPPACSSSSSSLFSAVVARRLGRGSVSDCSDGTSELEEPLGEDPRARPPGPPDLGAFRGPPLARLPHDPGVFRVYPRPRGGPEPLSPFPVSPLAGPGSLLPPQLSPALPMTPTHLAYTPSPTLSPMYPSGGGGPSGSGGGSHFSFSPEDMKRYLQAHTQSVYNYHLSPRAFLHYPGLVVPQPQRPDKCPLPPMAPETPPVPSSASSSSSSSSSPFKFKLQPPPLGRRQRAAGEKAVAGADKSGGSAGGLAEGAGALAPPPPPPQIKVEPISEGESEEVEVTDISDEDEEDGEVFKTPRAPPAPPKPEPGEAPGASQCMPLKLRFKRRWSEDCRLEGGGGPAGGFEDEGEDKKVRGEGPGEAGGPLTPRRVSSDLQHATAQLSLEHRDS
# Outline: (§1)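 Human transcription factors carrying a GST fusion were produced in yeast, bound to glutathione beads, tagged with DNA barcodes and pooled together with a tag-only sample. Each pool was held with 200 nmole of a random double-stranded 16-mer DNA library in Tris/NaCl/DTT/glycerol buffer for 30 min at room temperature, then washed, crosslinked in 0.1% formaldehyde, proximity-ligated with BsaI/T4 ligase (1 h, 37 °C), PCR-amplified and sequenced on an Illumina NextSeq500. Binding signal is the read frequency of each hexamer for a given factor divided by its frequency in the tag-only sample.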
# [2] = target: T2, ETV3L (Homo sapiens, UniProt Q6ZN32 1-361)
# T2 sequence: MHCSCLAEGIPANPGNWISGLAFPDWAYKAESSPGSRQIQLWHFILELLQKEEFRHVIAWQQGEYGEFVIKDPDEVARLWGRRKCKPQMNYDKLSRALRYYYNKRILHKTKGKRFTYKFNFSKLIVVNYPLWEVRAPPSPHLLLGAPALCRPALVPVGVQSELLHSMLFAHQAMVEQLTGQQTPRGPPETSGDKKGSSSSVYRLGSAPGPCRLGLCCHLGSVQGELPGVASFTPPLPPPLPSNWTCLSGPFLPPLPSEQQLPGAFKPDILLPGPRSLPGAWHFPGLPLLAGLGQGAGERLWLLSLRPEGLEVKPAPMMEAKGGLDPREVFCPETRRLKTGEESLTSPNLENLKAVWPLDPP
# Outline: as §1
# [3] = target: T3, ETS2 (Homo sapiens, UniProt P15036 1-469)
# T3 sequence: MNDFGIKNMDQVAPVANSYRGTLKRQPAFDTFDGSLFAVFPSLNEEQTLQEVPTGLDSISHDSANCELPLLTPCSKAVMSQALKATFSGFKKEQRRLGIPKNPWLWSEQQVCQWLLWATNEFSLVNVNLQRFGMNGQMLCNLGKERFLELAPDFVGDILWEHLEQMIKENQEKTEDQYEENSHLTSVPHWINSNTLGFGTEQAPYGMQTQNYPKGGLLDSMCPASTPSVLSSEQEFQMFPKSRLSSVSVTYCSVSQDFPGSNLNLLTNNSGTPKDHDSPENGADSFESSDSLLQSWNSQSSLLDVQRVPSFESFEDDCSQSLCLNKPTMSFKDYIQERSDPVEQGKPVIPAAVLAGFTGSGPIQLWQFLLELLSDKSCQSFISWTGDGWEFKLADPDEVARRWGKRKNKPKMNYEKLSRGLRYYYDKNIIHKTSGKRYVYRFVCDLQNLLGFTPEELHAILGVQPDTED
# Outline: as §1
# [4] = target: T4, SPDEF (Homo sapiens, UniProt O95238 1-335)
# T4 sequence: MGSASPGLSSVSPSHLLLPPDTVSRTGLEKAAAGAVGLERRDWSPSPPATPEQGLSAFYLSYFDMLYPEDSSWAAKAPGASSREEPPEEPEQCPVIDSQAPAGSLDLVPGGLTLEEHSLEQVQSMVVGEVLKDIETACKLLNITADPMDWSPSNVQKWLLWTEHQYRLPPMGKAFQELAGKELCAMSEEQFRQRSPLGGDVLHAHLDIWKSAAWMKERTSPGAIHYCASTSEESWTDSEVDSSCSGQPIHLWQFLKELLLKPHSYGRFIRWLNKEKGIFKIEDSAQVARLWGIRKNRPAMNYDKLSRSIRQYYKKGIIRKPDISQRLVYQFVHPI
# Outline: as §1
# [5] = target: T5, ETV7 (Homo sapiens, UniProt Q9Y603 1-341)
# T5 sequence: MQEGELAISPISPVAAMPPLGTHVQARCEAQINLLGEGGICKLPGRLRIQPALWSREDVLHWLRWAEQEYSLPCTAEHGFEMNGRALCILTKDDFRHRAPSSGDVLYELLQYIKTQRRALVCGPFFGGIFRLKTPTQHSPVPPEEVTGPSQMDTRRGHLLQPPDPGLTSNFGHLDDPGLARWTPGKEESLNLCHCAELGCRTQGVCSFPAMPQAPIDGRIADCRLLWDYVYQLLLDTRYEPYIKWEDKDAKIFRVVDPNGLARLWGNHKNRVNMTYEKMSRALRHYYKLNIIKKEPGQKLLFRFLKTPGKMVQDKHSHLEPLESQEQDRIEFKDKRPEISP
# Outline: as §1
# [6] = target: T6, ELF5 (Homo sapiens, UniProt Q9UKW6-2 1-255)
# T6 sequence: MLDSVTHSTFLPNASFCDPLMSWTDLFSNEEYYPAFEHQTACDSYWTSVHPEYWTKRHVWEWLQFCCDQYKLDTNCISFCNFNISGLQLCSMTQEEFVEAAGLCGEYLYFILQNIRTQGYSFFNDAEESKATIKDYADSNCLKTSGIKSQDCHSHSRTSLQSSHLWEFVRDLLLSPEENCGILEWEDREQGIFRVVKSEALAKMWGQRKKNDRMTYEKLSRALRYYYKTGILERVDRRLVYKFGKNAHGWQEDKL
# Outline: as §1
# [7] = target: T7, ETV3 (Homo sapiens, UniProt P41162-2 1-143)
# T7 sequence: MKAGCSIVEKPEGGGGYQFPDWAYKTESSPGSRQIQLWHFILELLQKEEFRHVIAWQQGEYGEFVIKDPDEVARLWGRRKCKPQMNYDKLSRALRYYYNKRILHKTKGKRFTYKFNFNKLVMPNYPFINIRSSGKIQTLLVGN
# Outline: as §1
# [8] = target: ETV6 (Homo sapiens, UniProt P41212 1-452)
# Chain of ETV6 (P41212 whole entry): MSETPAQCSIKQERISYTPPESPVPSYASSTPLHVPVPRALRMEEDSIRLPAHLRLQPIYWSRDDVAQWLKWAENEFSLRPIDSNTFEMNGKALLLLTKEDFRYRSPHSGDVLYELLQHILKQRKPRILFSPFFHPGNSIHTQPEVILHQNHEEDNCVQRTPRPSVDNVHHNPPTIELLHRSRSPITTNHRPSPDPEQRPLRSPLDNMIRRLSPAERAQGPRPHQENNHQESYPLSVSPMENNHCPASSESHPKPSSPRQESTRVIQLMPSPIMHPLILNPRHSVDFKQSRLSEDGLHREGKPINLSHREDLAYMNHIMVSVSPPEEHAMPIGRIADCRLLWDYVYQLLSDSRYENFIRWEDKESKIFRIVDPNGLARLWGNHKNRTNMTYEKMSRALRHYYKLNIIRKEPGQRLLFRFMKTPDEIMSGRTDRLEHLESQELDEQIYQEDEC
# Outline: as §1
Sequence,binding signal [1],binding signal [2],binding signal [3],binding signal [4],binding signal [5],binding signal [6],binding signal [7],binding signal [8]
TACATC,"1.63 fold enrichment (6-mer frequency, TF over GST control)","1.55 fold enrichment (6-mer frequency, TF over GST control)","1.66 fold enrichment (6-mer frequency, TF over GST control)","2.97 fold enrichment (6-mer frequency, TF over GST control)","1.59 fold enrichment (6-mer frequency, TF over GST control)","1.81 fold enrichment (6-mer frequency, TF over GST control)","1.68 fold enrichment (6-mer frequency, TF over GST control)","1.57 fold enrichment (6-mer frequency, TF over GST control)"
ATTACT,"1.37 fold enrichment (6-mer frequency, TF over GST control)","1.23 fold enrichment (6-mer frequency, TF over GST control)","1.31 fold enrichment (6-mer frequency, TF over GST control)","1.26 fold enrichment (6-mer frequency, TF over GST control)","1.25 fold enrichment (6-mer frequency, TF over GST control)","1.25 fold enrichment (6-mer frequency, TF over GST control)","1.29 fold enrichment (6-mer frequency, TF over GST control)","1.37 fold enrichment (6-mer frequency, TF over GST control)"
TCCGTT,"1.53 fold enrichment (6-mer frequency, TF over GST control)","1.46 fold enrichment (6-mer frequency, TF over GST control)","1.54 fold enrichment (6-mer frequency, TF over GST control)","1.74 fold enrichment (6-mer frequency, TF over GST control)","1.41 fold enrichment (6-mer frequency, TF over GST control)","1.66 fold enrichment (6-mer frequency, TF over GST control)","1.58 fold enrichment (6-mer frequency, TF over GST control)","1.49 fold enrichment (6-mer frequency, TF over GST control)"
CCTCCG,"1.41 fold enrichment (6-mer frequency, TF over GST control)","1.65 fold enrichment (6-mer frequency, TF over GST control)","1.31 fold enrichment (6-mer frequency, TF over GST control)","1.36 fold enrichment (6-mer frequency, TF over GST control)","1.2 fold enrichment (6-mer frequency, TF over GST control)","1.35 fold enrichment (6-mer frequency, TF over GST control)","1.3 fold enrichment (6-mer frequency, TF over GST control)","1.31 fold enrichment (6-mer frequency, TF over GST control)"
CCCCTG,"1.39 fold enrichment (6-mer frequency, TF over GST control)","1.13 fold enrichment (6-mer frequency, TF over GST control)","1.21 fold enrichment (6-mer frequency, TF over GST control)","1.17 fold enrichment (6-mer frequency, TF over GST control)","1.13 fold enrichment (6-mer frequency, TF over GST control)","1.15 fold enrichment (6-mer frequency, TF over GST control)","1.07 fold enrichment (6-mer frequency, TF over GST control)","1.07 fold enrichment (6-mer frequency, TF over GST control)"
TACACG,"1.06 fold enrichment (6-mer frequency, TF over GST control)","1.03 fold enrichment (6-mer frequency, TF over GST control)","1.11 fold enrichment (6-mer frequency, TF over GST control)","1.18 fold enrichment (6-mer frequency, TF over GST control)","1.15 fold enrichment (6-mer frequency, TF over GST control)","1.13 fold enrichment (6-mer frequency, TF over GST control)","1.08 fold enrichment (6-mer frequency, TF over GST control)","1.07 fold enrichment (6-mer frequency, TF over GST control)"
TATGCG,"1.23 fold enrichment (6-mer frequency, TF over GST control)","1.39 fold enrichment (6-mer frequency, TF over GST control)","1.43 fold enrichment (6-mer frequency, TF over GST control)","1.36 fold enrichment (6-mer frequency, TF over GST control)","1.51 fold enrichment (6-mer frequency, TF over GST control)","1.32 fold enrichment (6-mer frequency, TF over GST control)","1.58 fold enrichment (6-mer frequency, TF over GST control)","1.22 fold enrichment (6-mer frequency, TF over GST control)"
